# In PubChem BioAssay AID1240 (Sanford-Burnham Center for Chemical Genomics, 2008):
# Hit rate of the full screen: of about 50,000 compounds, about 800 (1.6%) showed an effect of 50% or more. The sample holds strong results, similar compounds and a random draw of the others, so the mix is not that of the screen.
# Target: Bcl-2-like protein 10 (Homo sapiens) (UniProt Q9HD36)
# Test: TR3 peptide-Bcl-B binding displacers, biochemical primary FP assay, phenotype converters (AID 1240);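 also: 0% = Bcl-B with tracer peptide and DMSO and 100% = tracer peptide lacking Bcl-B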
# Details: GST-Bcl-B / FITC-TR3 peptide fluorescence polarization; stronger effect = higher value; compound at 3.75 mg/L
# Sequence of Bcl-2-like protein 10 (Homo sapiens) (Q9HD36 whole entry, looked up): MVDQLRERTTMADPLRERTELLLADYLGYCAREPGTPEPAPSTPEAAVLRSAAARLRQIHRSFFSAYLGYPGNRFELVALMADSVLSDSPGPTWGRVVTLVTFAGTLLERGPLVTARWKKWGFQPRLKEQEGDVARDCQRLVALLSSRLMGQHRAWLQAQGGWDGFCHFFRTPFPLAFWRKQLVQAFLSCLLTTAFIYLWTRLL
row,Structure (SMILES),displacement
1,CCOn1c(=O)c(-c2cccs2)[n+]([O-])c2ccccc21,121%
2,O=C(CN1C(=O)c2ccccc2C1=O)Nc1cc(Cl)ccc1C(=O)O,-6.4%
3,O=C(c1ccc(N2CCN(C(=O)c3ccc(F)cc3)CC2)cc1)c1cccc(F)c1,-6.4%
4,O=C1/C(=C/c2cccc3ccccc23)SC(=S)N1Cc1ccco1,79.2%
5,CCOc1ccccc1/C=C/C(=O)c1cccs1,-11.9%
6,Cc1oc2ccc(OCc3c(F)cccc3Cl)cc2c1C(=O)O,11.7%
7,COc1cc(/C=C(\C#N)c2nc(-c3ccc(-c4ccccc4)cc3)cs2)ccc1O,112%
8,Cc1ccc2nsnc2c1NC(=O)c1ccc(-c2ccc([N+](=O)[O-])cc2)o1,16.6%
9,C=CCN1C(=O)/C(=C\c2ccc(-c3ccc(Cl)c(Cl)c3)o2)SC1=S,50.1%
10,CCOC(=O)C1=C(C)N=c2s/c(=C\c3ccc(C)o3)c(=O)n2C1c1cccc(OC)c1 (stereo unspecified),73.3%
11,Cc1cc(=O)c2c(C)nc(-c3ccccc3)nc2[nH]1,31.5%
12,Nc1nc(SCc2ccc(Cl)cc2)nc2sc3c(c12)CCN(Cc1ccccc1)C3,16.8%
13,O=C(N/N=C/c1ccc(O)c(O)c1)c1cccc(F)c1,-6.6%
14,Cc1ccc([N+](=O)[O-])cc1-c1ccc(/C=C2/C(=O)NC(=O)N(C)C2=O)o1,-8%
15,CCC(Oc1ccccc1)C(=O)NC(C)c1ccccc1 (stereo unspecified),-18.9%
16,COc1ccc(OC)c(/C=C/C(=O)Oc2cc(C)cc(C)c2)c1,11.8%
17,C=CCNC(=O)Nc1ccc2nccnc2c1,8.7%
18,CCCC1=NN2C(=N)/C(=C/c3ccc(-c4ccc(F)cc4)o3)C(=O)N=C2S1,135%
19,COc1ccc(CN(C)C(=O)c2cccc(C(=O)N(C)Cc3ccc(OC)cc3)c2)cc1,10.7%
20,Cc1ccc(NS(=O)(=O)c2cccc([N+](=O)[O-])c2)cc1Cl,-0.2%
21,Cc1ccc(-n2nc3cc(C)c(NC(=O)c4ccco4)cc3n2)cc1,107%
22,Cc1nnc(SCC(=O)Nc2ccc3c(c2)oc2ccccc23)s1,-8.5%

row,Structure (SMILES),displacement
1,COc1ccc(CC(=O)Nc2ccc(Br)c(C)c2)cc1,7.5%
2,COc1cc(C(=O)N2CCN(C)CC2)c([N+](=O)[O-])cc1OC,-0.1%
3,CCn1cc(/C=C2/C(=O)NN(c3ccccc3)C2=O)c2ccccc21,13.1%
4,Cc1ccc2nc(-c3ccc(NC(=O)c4ccc(S(=O)(=O)N5CCCC5)cc4)cc3)sc2c1,-1.5%
5,C=CCN1C(=O)/C(=C\c2cccc(OCc3cccc4ccccc34)c2)SC1=S,15.9%
6,CC(=O)CCc1oc2ccc([N+](=O)[O-])cc2c1-c1ccc(C)o1,3.5%
7,CCOC(=O)c1c(NC(=O)COc2ccccc2C)sc(C(=O)Nc2ccccc2F)c1C,-0.6%
8,COc1cccc(C(=O)N2N=C(c3cccnc3)CC2(O)C(F)(F)F)c1 (stereo unspecified),-2.9%
9,CCOc1ccc(/C=C(/C#N)c2nc(-c3ccc(Br)cc3)cs2)c(OCC)c1,38.9%
10,CCOC(=O)C1=C(C)N=c2s/c(=C/c3ccc(C)cc3)c(=O)n2C1c1ccccc1 (stereo unspecified),2.5%
11,COC(=O)c1sc2nc(-c3ccccc3)nc(N3CCOCC3)c2c1C,47.3%
12,O=C1CC(c2ccccc2)CC2=C1C(c1ccc(F)cc1)Nc1ccccc1N2 (stereo unspecified),2.3%
13,CCC1=NN2C(=N)/C(=C/c3ccc(-c4ccc(F)c(Cl)c4)o3)C(=O)N=C2S1,-0.2%
14,O=C1/C(=C/c2ccc(O)cc2)SC(=S)N1Cc1ccco1,-13.3%
15,O=c1oc2c(CN3CCOCC3)c(O)ccc2cc1-c1nc2ccccc2s1,118%
16,CN1CCO/C1=C(C#N)\C=C1\Nc2ccccc2C1=O,-77.4%
17,COc1cccc(/C=N/Nc2nc(-c3ccc(C)cc3)nc3ccccc23)c1O,3.4%
18,COc1ccc(OC)c(/C=N/NC(=O)CSc2ncccn2)c1,1.1%
19,CN(C)c1ccc(/C=C(/C#N)C(=O)Nc2cccc(Br)c2)cc1,53.8%
20,CN(C)Cc1c(O)ccc2cc(-c3nc4ccccc4s3)c(=O)oc12,110%
21,COC(=O)c1cc(NC(=O)COc2ccccc2[N+](=O)[O-])cc(C(=O)OC)c1,13%
22,COc1cc(C=C2C(=O)c3ccccc3C2=O)ccc1OCc1ccc(F)cc1,88.7%

row,Structure (SMILES),displacement
1,C=CCN1C(=O)/C(=C/c2cccc(OCc3ccccc3Cl)c2)SC1=S,-4.4%
2,COc1ccc(-c2cc(C(F)(F)F)n3ncc(C(=O)N4CCOCC4)c3n2)cc1OC,5.2%
3,COc1ccc(Br)cc1/C=C/C(=O)Nc1ccc(-c2nc3ncccc3o2)cc1,-4.5%
4,O=c1oc2cc(OCc3c(F)c(F)c(F)c(F)c3F)ccc2cc1-c1ccc2ccccc2n1,-49.7%
5,Cc1ccc(C(=O)/C=C/Nc2cccc(O)c2)cc1,-0.4%
6,Cc1nc(-c2ccccc2)c2c(=O)cc[nH]c2n1,15.4%
7,Cc1ccc2c(c1)c(-c1ccccc1)c(-c1ccccc1)n2CC(O)CN1C(=O)CSC1=O (stereo unspecified),11.4%
8,O=C(Nc1ccc2nn(-c3ccc(Cl)cc3)nc2c1)c1ccccc1,-1.9%
9,CCOc1cccc(=[O+]CC)c2c(C)oc(C)c12,154%
10,COc1ccc(N(CC(=O)NC2CCCCC2)S(=O)(=O)c2ccccc2)cc1Cl,7.2%
11,COc1ccc(CC(=O)N2CCN(c3cccc(Cl)c3)CC2)cc1OC,2%
12,COc1ccc(N2C(=O)/C(=C/c3ccc(OC)c(OC)c3)SC2=S)cc1,6.5%
13,O=C(NC(NC(=S)Nc1cccc2ccccc12)C(Cl)(Cl)Cl)c1ccccc1 (stereo unspecified),18.6%
14,O=C(O)C(Cc1ccccc1)N1C(=O)/C(=C/c2ccc(Br)cc2)SC1=S (stereo unspecified),11.6%
15,CC(=O)Nc1ccc(S(=O)(=O)NC(=O)C23CC4CC(CC(C4)C2)C3)cc1,0.8%
16,Cc1ccccc1NC(=O)c1c(N)sc2c1CCCC2,12.7%
17,Cc1cc(-c2ccccc2)sc1/C(O)=C/c1nc2ccccc2[nH]c1=O,112%
18,COc1ccc(-n2nc3cc(C)c(NC(=O)c4cc5ccccc5o4)cc3n2)cc1,2.4%
19,Cc1ccc(/C=N/N=C/c2ccc(C)cc2)cc1,2.2%
20,O=c1[nH]c(=S)[nH]c(O)c1C=Nc1ccc(Cl)c(Cl)c1,-7%
21,Cc1cc(/C=N/O)c(C)n1-c1ccc(F)cc1,12.6%
22,O=c1nc(/C=C/c2cccc3ccccc23)cc(C(F)(F)F)[nH]1,49.7%
